Dyrk1A ADPGlo = blocks rat Dyrk1A kinase activity | inhibition, % at 12.5 µM | 310,000 compounds, 0.43% hits | ADP-Glo luminescence, NFATc1 peptide; in the data active = inhibition above about 50%
dFosB act = enhances mouse delta FosB homodimer DNA binding; purified delta FosB, TAMRA-CDK5 oligo fluorescence polarization; percent of positive-control signal above neutral wells; activation, % at 25 µM; 340,000 compounds, 0.99% hits; AID 493131;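 active = mean activation above about 17%, with every replicate also reaching it, limit read from the data, passing the limit was not always enough; inconclusive = only one of the two conditions met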
CDK5 p35 inh = inhibitors of human CDK5/p35 kinase; Recombinant CDK5/p35, ADP-Glo luminescence, 60 min; AID 488839; 330,000 compounds, 0.01% hits; inhibition, % at 10 µM; Q00535+Q15078;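 active = highest replicate inhibition of at least 50% and at least 75% of replicates reaching 50%; inconclusive = only one of the two criteria met; inactive = both criteria failed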
esBAF inh = SWI/SNF esBAF complex inhibition; 350,000 compounds, 2% hits; mouse ES cells, Bmi1-luciferase knock-in reporter, 24 h; 100% = twice the neutral-well signal; AID 602393; reporter increase, % at 12.5 µM; in the data active = activation above about 40%; inconclusive = no clear call, values can overlap the other calls;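 also: a rise in the Bmi1 reporter signal indicates esBAF inhibition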
Rtt109 HAT inh = blocks Candida albicans Rtt109/Vps75 acetyltransferase activity; Q5AAJ8; purified Rtt109/Vps75, ThioGlo CoA-SH fluorescence, 4 h; inhibition, % at 34.9 µM; 330,000 compounds, 0.16% hits;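 active = inhibition of at least 50% in every replicate; inconclusive = best replicate reaches 50% inhibition but some replicates fall short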
Target sequence (Q5AAJ8 whole entry, looked up): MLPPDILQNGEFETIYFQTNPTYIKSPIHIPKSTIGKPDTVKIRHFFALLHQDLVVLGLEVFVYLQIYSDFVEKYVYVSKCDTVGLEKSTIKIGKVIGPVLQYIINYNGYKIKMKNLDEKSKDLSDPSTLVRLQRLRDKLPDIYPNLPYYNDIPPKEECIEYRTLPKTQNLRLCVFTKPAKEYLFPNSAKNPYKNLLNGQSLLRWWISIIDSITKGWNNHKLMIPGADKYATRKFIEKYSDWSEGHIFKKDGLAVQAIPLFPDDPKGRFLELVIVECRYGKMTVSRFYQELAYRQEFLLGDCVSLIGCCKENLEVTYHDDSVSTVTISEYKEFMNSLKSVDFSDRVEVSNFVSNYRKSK
SMARCA2 act = SMARCA2 function activation, primary screen; MG213 cells, MMTV-luciferase reporter, dexamethasone, overnight; 370,000 compounds, 1% hits; activation, % at 9.1 µM; AID 652017; in the data active = activation above about 7.8%
SMARCA2 act conf = SMARCA2 activation, confirmation screen; activation, % at 9.1 µM; MG213 cells, MMTV-luciferase with dexamethasone, luminescence, overnight; MG213 cells expressing E1A, Rb sequestered; DMSO wells 0%, reference activator 100%; shares compounds with SMARCA2 act; 3,500 compounds, 30% hits; AID 652260;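 active = activation above its plate's cutoff, the mean activation of tested wells plus 3 SD, cut at about 7.9% in these data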
VP16 Luc act = activates GAL4-VP16 luciferase, flagging SMARCA2 activator hits. shares compounds with SMARCA2 act. HEK293 GAL4-VP16 pG5luc reporter, luciferase luminescence; scaled: DMSO wells 0%, SAHA wells 100%. activation, % at 9.1 µM. 3,500 compounds, 41% hits. AID 686939;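 active = activation above the solvent-only control well mean plus 3 SD, averaged across control plates, cut at about 5.2% in these data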
A number is an active result; 0 = inactive; ? = inconclusive; - = not tested or not shown. Shown are actives, neighbours in structure and some others; about 3.2% of the full set was active somewhere.

SMILES | Dyrk1A ADPGlo | dFosB act | CDK5 p35 inh | esBAF inh | Rtt109 HAT inh | SMARCA2 act | SMARCA2 act conf | VP16 Luc act
CN(C)CCNC(=O)c1cccc2nc3c(ccc4ccccc43)nc12 | 0 | 73 | 0 | - | 0 | 19 | 32 | 0
CCOc1ccc(-c2nnc(NC(=O)Cc3cc(OC)c(OC)c(OC)c3)o2)cc1 | 0 | 0 | 0 | 0 | 0 | 8.4 | 0 | 0
CO[C@H]1CN(C)C(=O)c2ccc(NC(=O)C3CCCCC3)cc2OC[C@@H](C)N(C(=O)c2ccccc2)C[C@H]1C | - | - | - | 0 | - | - | - | -
COCCNC(=O)/C(C#N)=C/c1ccc2c(c1)OCO2 | 0 | 0 | 0 | 0 | 0 | 9.1 | 0 | 0
CNC(C)C#Cc1ccc2c(=O)c3ccccc3oc2c1 (configuration not stated) | 0 | 0 | 0 | 50.8 | 0 | 9.2 | 12.6 | 0
Cc1ccc(S(=O)(=O)N(C)C[C@H]2OCCCC[C@@H](C)Oc3ccc(NS(=O)(=O)c4c(C)noc4C)cc3C(=O)N([C@@H](C)CO)C[C@@H]2C)cc1 | - | - | - | 0 | - | - | - | -
O=C(Nc1ccc(Cl)cc1Cl)NC1CCCC1 | 0 | 0 | 0 | 0 | 0 | 0 | - | -
CC(/C=C1\SC(=Nc2cccnc2)NC1=O)=C\c1ccccc1 | - | 0 | 0 | 0 | 0 | 0 | - | -
O=C(Cc1ccccc1)N1C[C@@H]2[C@H](c3ccccc31)[C@H](CO)N2C(=O)C1CCCC1 | - | - | - | 0 | - | - | - | -
COc1ccc(OCC(=O)NC(=S)Nc2ccccc2F)cc1 | 0 | 0 | 0 | - | 0 | 9.8 | 0 | 0
O=C(C[C@H]1CC[C@@H]2[C@H](COC[C@@H](O)CN2Cc2cc(F)cc(F)c2)O1)NC1CCCC1 | - | - | - | 0 | - | - | - | -
COC(=O)C1CCCN(C(=O)C(Cc2ccc3c(c2)OCO3)NC(C)=O)C1 (configuration not stated) | - | - | - | - | - | 16 | 0 | 0
CC1(C)CC(=O)C=C(Nc2ccccc2NC(=O)c2cc(Cl)ccc2F)C1 | - | - | - | - | - | 9.2 | 0 | 0
CN1[C@@H]2c3ccc(-c4cccc(F)c4)c(=O)n3C[C@H]1[C@H](CO)[C@H]2C(=O)N1CCCCC1 | - | - | - | 0 | - | - | - | -
CCn1c(C)nc2cc(C(=O)NNC(=O)c3ccc(C)cc3)ccc21 | - | 0 | 0 | 0 | 0 | 0 | - | -
CSc1nsc(SCC(=O)Nc2ccc(NC(C)=O)cc2)n1 | 0 | 0 | 0 | 0 | 0 | 0 | - | -
CC(C)CC(c1nc2ccccc2[nH]1)n1c(-c2ccccc2Br)nc2ccccc21 (configuration not stated) | - | - | - | 0 | - | 0 | - | -
O=C(Cn1cncn1)c1ccc(Cl)cc1 | 0 | 0 | 0 | 0 | 0 | 0 | - | -
Cc1noc(C)c1NC(=O)N(C)C[C@H]1Oc2ncc(C#CC3CC3)cc2C(=O)N([C@H](C)CO)C[C@H]1C | - | - | - | 0 | - | - | - | -
CN(C)CCCNC(=O)C[C@H]1C[C@H](C(=O)N2CCOCC2)[C@@]2(CCC3CCCC3)c3[nH]c4cc(-c5ccco5)ccc4c3CCN2C1=O | - | 0 | 0 | 0 | 0 | 8.2 | 0 | 0
Clc1ccccc1-c1nc2ccccc2[nH]1 | - | 0 | 0 | - | 0 | 0 | - | -
CCc1ccc(-n2nc3cc(C)c(N)cc3n2)cc1 | 0 | 0 | 0 | 0 | 0 | 11 | 0 | 13
O=C(NCC[C@@H]1CC[C@@H](NC(=O)C2CCC2)[C@H](CO)O1)c1cnccn1 | - | - | - | 0 | - | - | - | -
Cc1noc(C)c1S(=O)(=O)Nc1ccc2c(c1)CC(=O)N([C@H](C)CO)C[C@H](C)[C@H](CN(C)Cc1ccc(C(=O)O)cc1)O2 | - | - | - | 0 | - | - | - | -
O=C(c1[nH]ncc1-c1ccccc1)C1CO1 (configuration not stated) | - | 0 | 0 | - | 0 | 0 | - | -
SMILES | Dyrk1A ADPGlo | dFosB act | CDK5 p35 inh | esBAF inh | Rtt109 HAT inh | SMARCA2 act | SMARCA2 act conf | VP16 Luc act
CCCS(=O)(=O)Nc1ccc(Nc2c3ccccc3nc3ccccc23)c(OC)c1 | 0 | 54 | 0 | - | 0 | 15 | 24 | 0
COc1ccc(C(Nc2cc(C)ccn2)c2ccc3ccc(C)nc3c2O)cc1 (configuration not stated) | 0 | 0 | 0 | 0 | 0 | 10 | 0 | 0
Cc1nc(NC(=O)c2ccc3c(c2)OCO3)ccc1Br | 0 | 0 | 0 | - | 0 | 8.6 | 0 | 14
COC(=O)c1cc2ccsc2n1Cc1nc(-c2cccc(Cl)c2)oc1C | 0 | 0 | 0 | 0 | 0 | 12 | 0 | 0
O=C(Nc1ccccc1)NC1CCCCCCC1 | - | - | - | - | - | 12 | 0 | 0
COc1cc(O)c2c(=O)c3c(OC)c(O)ccc3oc2c1 | 0 | 0 | 0 | 0 | 0 | 9.7 | 9.0 | 0

Bioassay records: PubChem BioAssay, several laboratories
